# High-throughput results deposited in PubChem BioAssay by National Center for Advancing Translational Sciences (NCATS).
# NS1 function inh = inhibitors of influenza NS1 protein function; Potency, µM (titrated, usually from 46.1 µM), for the others: at the highest dose activity, positive = more growth; hit rate 0.4% among 270,000; calls by dose curve; note: potency is the fitted concentration of half-maximal effect; actives are rising curves; nearly all actives have a fitted effect of over 50% in size
#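 Recovery from NS1-induced slow growth read by OD600 in budding yeast switched to galactose assay medium (pH 6.0, -URA) at 1:100 dilution. Compound 23 nl per well; the matching strain lacking NS1 serves as control.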
# Shiga inhibitor = blocks Shiga toxin action in Vero cells; Vero cells, Shiga toxin protein synthesis inhibition reporter; inhibition, % at 38.7 µM; hit rate 9.2% among 290,000; in the data active = inhibition mostly above about 28%, no sharp cut-off; inactive = mostly below about 43%; note: 0% is about no effect
# CHX counter = counter-screen hit for Shiga toxin inhibitors, cycloheximide; cell reporter, cycloheximide protein synthesis inhibition counterscreen; max response, %; hit rate 12% among 300,000; AID 2314; in the data active = max response mostly above about 13%, no sharp cut-off; inactive = mostly below about 14%; note: read at 38.3 µM for the half of the compounds with a filed dose; 0% is about no effect
# Giardia FBPA inh = inhibitors of Giardia lamblia fructose-1,6-bisphosphate aldolase | purified Giardia FBPA | hit rate 0.71% among 290,000 | AID 2451 | Potency, µM (doses to about 59.6 µM), without a hit: at the top dose activity, negative = inhibition, most hits filed as inhibitors; note: potency is the fitted concentration of half-maximal effect; % is set by controls: 0 for no effect and ±100 for the full control effect; nearly all actives have a fitted effect of over 55% in size
# Target sequence (A8B2U2 whole entry, looked up): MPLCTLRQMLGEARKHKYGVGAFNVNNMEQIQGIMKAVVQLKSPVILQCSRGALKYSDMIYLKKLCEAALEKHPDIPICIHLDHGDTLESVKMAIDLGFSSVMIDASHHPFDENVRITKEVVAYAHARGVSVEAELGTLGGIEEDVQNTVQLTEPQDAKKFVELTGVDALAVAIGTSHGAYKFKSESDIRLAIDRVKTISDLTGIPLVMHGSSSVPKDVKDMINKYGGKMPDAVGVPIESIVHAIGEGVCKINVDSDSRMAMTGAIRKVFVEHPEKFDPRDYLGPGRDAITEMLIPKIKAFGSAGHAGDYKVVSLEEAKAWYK
#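 40 nM FBPA preincubated 10 min at RT with compound (up to 57.5 uM final), then substrate plus GAPDH/TPI/NAD/arsenate coupling and diaphorase/resazurin added. Fluorescence read after 20 min at RT, 525/598 nm.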
# LmPK inhibitor = LmPK (Leishmania mexicana) enzyme inhibition. Q27686. purified LmPK, Kinase-Glo ATP luminescence, 1 h. Potency, µM (series often up to 57.5 µM), for the others: at the top dose activity change, negative = inhibition, most hits filed as inhibitors. hit rate 0.37% among 290,000; note: potency is the fitted concentration of half-maximal effect; % is set by controls: 0 for no effect and ±100 for the full control effect
#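 Pyruvate kinase activity monitored as ATP production (luciferase luminescence). Conditions: 0.1 nM enzyme, 0.5 mM PEP, 0.1 mM ADP, 1 h, RT; normalized against uninhibited and no-enzyme wells.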
# The depositor's hits bear a star; u = inconclusive; x = no result shown; + = active, no number; [ ] = remark or other dose. Shown are actives, neighbours in structure and some others; about 14% of the full set was active somewhere. Unless noted, calls come from the whole dose curve; as a rule, active = well fitted curve in the direction sought with a large enough effect; inconclusive = small, poorly fitted or top-dose-only effect, or another doubt; inactive = no such curve, though single readings can be large; an effect the other way counts as inactive or inconclusive.
SMILES,NS1 function inh,Shiga inhibitor,CHX counter,Giardia FBPA inh,LmPK inhibitor
Cc1cccc(C(=O)Nc2nnc(-c3ccc(C(C)(C)C)cc3)s2)c1,-6.5%,45.8,18.8*,0.7%,1.4%
Nc1nc2c(nc(SCc3ccccc3Br)n2[C@@H]2O[C@H](CO)[C@@H](O)[C@H]2O)c(=O)[nH]1,9.4%,-8.7,-0.6,8.4%,-0.5%
CC(C)c1ccc(NC(=O)CN2CCN(C(=O)C3CCCO3)CC2)cc1 (stereo not given),5.1%,-5.0,-0.6,x,2.1%
CCc1nnc(NC(=O)CCC(=O)Nc2ccccc2)s1,-6.0%,2.0,-1.7,2.1%,5.7%
Cc1cc(C(=O)N/N=C/c2cccnc2)n[nH]1,0.2%,22.3,1.6,0.3%,1.0%
COc1cc(C(=O)N2CCN(C(=O)c3cc(-c4ccc(Br)cc4)n[nH]3)CC2)cc(OC)c1OC,4.5%,24.5,12.8,26.7%,0.6%
CSc1ccc(S(=O)(=O)N2c3ccccc3CC2C)cc1 (stereo not given),-1.7%,x,-3.7,24.0%,-0.1%
COc1ccccc1-c1cc(NCc2ccccc2)ncn1,x,x,x,5.8%,x
Cn1c(-c2cccc(Br)c2)n[nH]c1=O,3.4%,16.5,-4.3,-3.2%,-1.0%
CCCc1ccc2oc(C(=O)NCc3nnc(C)o3)c(C)c2c1,-17.2%,97.2*,44.7*,x,-6.6%
CC12CCC(=O)N1C(C(=O)NCCc1ccc(S(N)(=O)=O)cc1)CS2 (stereo not given),6.7%,-20.9,-1.8,x,-8.3%
CN(C)C(CNC(=O)/C=C/c1cccc(Cl)c1)c1ccccc1 (stereo not given),x,7.2,4.5,4.6%,5.6%
O=C(O)c1ccc(N/N=C/c2ccc3nccnc3c2)cc1,-35.3%,-22.8,-5.8,-1.0%,15.8µM*
Cc1cccc(S(=O)(=O)N2CCCc3ccccc32)c1,-9.2%,-6.8,11.2,-5.8%,-0.1%
Cc1cc(C(=O)NN=C(Cc2ccccc2)Cc2ccccc2)c(C)o1,15.5%,84.0*,28.5*,6.5%,3.8%
Cc1cc(C)c2c(N)c(C(=O)N/N=C/c3ccccc3)sc2n1,-0.3%,120.9*,59.1*,-8.0%,7.7%
COc1ccc(OCC(=O)N/N=C/c2ccc(N(C)C)cc2)cc1,x,27.6,25.8*,-0.7%,-0.4%
COc1ccc(N2CCN(Cc3nc4c(c(=O)n(C)c(=O)n4C)n3CC(C)=O)CC2)cc1,17.9%,6.4,1.1,0.7%,1.5%
Cc1nc(CCNC(=O)c2ccccc2)cs1,-57.5%,17.2,17.5*,1.8%,0.7%
O=c1[nH]c(=O)n(Cc2ccco2)c(O)c1C=NC1CC1,3.0%,12.7,-4.6,0.9%,7.3%
O=S(=O)(Cc1cc(-c2ccccc2)no1)c1ccccc1,-1.8%,65.3*,33.8*,-0.9%,0.4%
O=C(N/N=C/c1ccccn1)c1ccc(Cl)c(Cl)c1,-100.6%,68.9*,43.9*,-8.2%,-4.1%
CCc1nnc(SCC(=O)Nc2ccc3c(c2)OCO3)n1CC,13.5%,11.5,9.4,x,-1.6%
COc1ccc(O[C@H]2C=C[C@@H](c3ccccc3)O[C@H]2CO/N=C(/C)CCC(=O)OC[C@@H]2O[C@H](c3ccccc3)C=C[C@@H]2Oc2ccc(OC)cc2)cc1,x,x,x,-2.6%[12.9 µM],x
CCOc1ccc(S(=O)(=O)n2cnc(C)c2)cc1,-12.3%,-5.1,-0.6,-5.5%,-3.3%
SMILES,NS1 function inh,Shiga inhibitor,CHX counter,Giardia FBPA inh,LmPK inhibitor
CC(C)c1cc(C(=O)N2CCCC(Nc3ccc(F)cc3)C2)n[nH]1 (stereo not given),12.6%,16.1,18.5*,-2.2%,10.0%
CCOc1ccc(-c2nc(CSCC(=O)N3CCN(c4cccc(OC)c4)CC3)c(C)o2)cc1,-37.7%,75.3*,15.7*,-15.2%,10.5%
Cc1nn(C)cc1/C=C/C(=O)c1ccccc1,-101.0%,65.3*,27.9*,4.2%,u
O=C(O)/C=C/c1ccc(S(=O)(=O)Nc2ccc(OCc3ccccc3)cc2)cc1,u,28.1,-6.4,u,-0.3%
Cc1cc2c(s1)c1cnn(Cc3ccccc3)c(=O)c1n2C,x,-5.1,-4.5,x,x
Cc1cccc(C(=O)O/N=C(\N)Cc2ccc([N+](=O)[O-])cc2)c1,-199.0%,21.5,11.5,1.4%,-1.1%
Cc1cc(N)n2nc(-c3ccccc3)c(-c3ccccc3)c2n1,-107.6%,53.0,10.7,-6.2%,6.8%
O=S1(=O)N=C(Nc2ccc(N3CCOCC3)c(Cl)c2)c2ccccc21,x,85.3*,48.0*,-5.7%,1.4%
Cc1ccc(C(=O)N/N=C(/CC(=O)c2cccs2)C(F)(F)F)cc1,4.9%,-2.8,23.2*,9.5%,-0.1%
CCn1c(NCc2ccc3c(c2)OCO3)nc2ccccc21,-10.7%,73.4,22.0*,x,-1.0%
Cc1oc(C(C)(C)C)cc1C(=O)Nc1ccc2c(c1)OCCO2,-52.2%,101.7*,52.7*,3.4%,4.1%
C=CCOC(=O)C1=C[C@@H](c2ccc(Br)cc2)C[C@@H](OCc2ccc(CO)cc2)O1,-1.0%,9.5,-2.6,0.6%,4.3%
Cc1nn(-c2ccccc2Cl)c(Cl)c1/C=N/Nc1nc2ccccc2s1,-5.4%,170.2*,104.2*,0.8%,3.2%
O=[N+]([O-])c1ccc(-c2ccc(/C=N/O)o2)cc1,-41.0%,108.8*,33.3*,-11.1%,-12.8%
CCOC(=O)c1cc(C)sc1NC(=O)CCC(=O)O,-1.2%,-15.9,-2.5,12.6%,4.1%
O=C(CSc1nc2sc3c(c2c(=O)n1-c1ccccc1)CCCC3)N/N=C/c1ccccc1C(=O)O,26.4%,-7.0,-7.4,0.1%,4.8%
COc1cc(C=O)ccc1OCCCOc1ccc([N+](=O)[O-])cc1,25.9%,9.7,-1.9,-5.3%,-0.5%
O=C1COc2ccc(C(=O)COC(=O)CNC(=O)c3ccco3)cc2N1,x,-13.8,-1.9,0.8%,4.6%
O=C(O)c1ccc2ncsc2c1,6.4%,68.0*,26.9*,5.9%,-4.6%
CCC1Oc2ccccc2N(CC(=O)NCC2CCCO2)C1=O (stereo not given),0.4%,-13.5,-1.3,-0.2%,-6.4%
CCc1ccc2nc(NC(=O)c3cc(C)on3)sc2c1,-58.0%,95.5*,53.6*,x,0.3%
COc1ccc(S(=O)(=O)N(Cc2ccccc2)Cc2nc3ccccc3c(=O)[nH]2)cc1,-14.9%,3.3,-2.0,0.7%,-0.3%
CC(Oc1ccccc1)C(=O)NC1C(=O)N2C(C(=O)O)C(C)(C)S[C@@H]12 (stereo not given in full),x,x,x,-2.5%,x
O=c1oc2ccccc2c(O)c1C=NCc1ccccn1,-6.4%,7.9,7.9,2.5%,-13.2%
Cc1ccc(N/N=C(\C#N)C(N)=S)c(C)c1,-56.4%,41.2,12.6*,-10.2%,2.4%
COc1cc(C=O)ccc1OCCOc1ccccc1[N+](=O)[O-],-0.9%,85.4*,28.1*,0.1%,4.2%
Nc1ccccc1C(=O)NCc1ccc(F)cc1,12.1%,-7.0,3.8,-1.9%,-2.8%
